Bioassay records (PubChem)
DENV2 CPE: inhibitors of DENV2 cytopathic effect, primary screen, cell-based, plate reader, single concentration; AID 651640, 2012; 350,000 compounds, 1.7% hits; DENV2-infected cells, cytopathic effect rescue; CPE inhibition, % at 9.99 µM; in the data active = CPE inhibition above about 20%, passing the limit was not always enough; inconclusive = no clear call, values can overlap the other calls; tested in BHK-21 cells;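 note: 0% = median of neutral control wells and 100% = median of positive control wells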
ERp5 block: inhibitors of ERp5-driven insulin aggregation, primary screen, biochemical, turbidity, absorbance 650 nm, single point. Protein disulfide-isomerase A6 (Homo sapiens), Q15084. 90 min. inhibition, % at 9.99 µM. 350,000 compounds, 0.05% hits. AID 651711, 2012;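 active = mean replicate inhibition above about 25%, with every replicate also reaching it, limit read from the data, passing the limit was not always enough; inconclusive = only one of those two criteria met; inactive = neither criterion met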
PDI turbidity: inhibitors of human PDI, primary screen, biochemical, turbidity, single point, plate reader; 350,000 compounds, 0.052% hits; Protein disulfide-isomerase (Homo sapiens), P07237; inhibition, % at 10 µM; PDI insulin aggregation turbidity, A650, 90 min;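 active = mean inhibition across replicates of 30% or more, whatever share of single replicates reach that level; inconclusive = mean inhibition below 30% while every single replicate reaches 30%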
AF4-AF9 inh: inhibitors of AF4 peptide binding to AF9, primary screen, biochemical, AlphaScreen, biotin-AF4 peptide, FLAG-AF9, single point; inhibition, % at 10 µM; 350,000 compounds, 0.47% hits; AID 651704, 2012;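 active = every replicate reaching a set inhibition limit, whatever the replicate mean, cut at about 25% in these data; inconclusive = mean inhibition reaches that limit but some replicates miss it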;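 note: 0% = plate neutral control median and 100% = total signal loss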
ERAP1 HTS inh: human ERAP1 aminopeptidase inhibitors, primary screen, biochemical, single point, plate reader. AID 652197, 2013. inhibition, % at 10.7 µM. Endoplasmic reticulum aminopeptidase 1 (Homo sapiens), Q9NZ08. recombinant ERAP1, Leu-AMC fluorescence, 60 min. 340,000 compounds, 0.15% hits;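 active = mean replicate inhibition of at least 30%, or all replicates individually reaching that 30% level; inactive = mean below 30% and not every replicate reaching it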;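 note: 0% = neutral control wells and 100% = L-leucinethiol positive control wells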
Target sequence (Q9NZ08 whole entry, looked up): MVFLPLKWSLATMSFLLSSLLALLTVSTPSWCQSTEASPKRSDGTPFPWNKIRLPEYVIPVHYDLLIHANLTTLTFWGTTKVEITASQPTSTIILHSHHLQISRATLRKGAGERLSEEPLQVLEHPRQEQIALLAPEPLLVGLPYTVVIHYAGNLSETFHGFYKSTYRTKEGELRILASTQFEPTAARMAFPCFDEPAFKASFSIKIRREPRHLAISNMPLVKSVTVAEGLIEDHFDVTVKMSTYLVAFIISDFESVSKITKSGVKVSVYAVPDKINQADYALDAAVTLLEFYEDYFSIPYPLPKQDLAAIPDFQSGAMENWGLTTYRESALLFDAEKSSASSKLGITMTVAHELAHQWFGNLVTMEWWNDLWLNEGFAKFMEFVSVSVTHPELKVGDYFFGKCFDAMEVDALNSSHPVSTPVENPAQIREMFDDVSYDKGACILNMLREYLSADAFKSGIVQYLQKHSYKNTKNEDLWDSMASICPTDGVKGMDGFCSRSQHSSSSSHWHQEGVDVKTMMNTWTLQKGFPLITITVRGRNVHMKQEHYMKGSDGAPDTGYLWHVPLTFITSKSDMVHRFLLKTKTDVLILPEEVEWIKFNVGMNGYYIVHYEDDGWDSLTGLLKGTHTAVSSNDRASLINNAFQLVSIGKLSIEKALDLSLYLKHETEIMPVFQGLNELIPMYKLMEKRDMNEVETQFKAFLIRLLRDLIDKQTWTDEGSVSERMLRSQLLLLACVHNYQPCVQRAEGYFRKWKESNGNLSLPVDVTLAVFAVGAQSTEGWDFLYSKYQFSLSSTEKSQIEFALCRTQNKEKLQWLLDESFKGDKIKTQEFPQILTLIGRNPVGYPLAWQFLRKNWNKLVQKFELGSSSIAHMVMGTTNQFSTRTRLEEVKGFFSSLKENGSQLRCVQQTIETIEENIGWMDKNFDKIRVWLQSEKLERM
The depositor's hits bear a star; ? = inconclusive; nt = no result shown; ! = repeats disagree. This is a sample that favours compounds with a hit; in the whole collection about 1.8% have one here.

SMILES | DENV2 CPE | ERp5 block | PDI turbidity | AF4-AF9 inh | ERAP1 HTS inh
Nc1c(Cl)cc(C2=NCCn3nc4ccccc4c32)cc1Cl | 22* | -3 | -4 | 14 | -1
CCCCSc1nc2c(cnn2-c2ccc(C)c(C)c2)c(=O)[nH]1 | 50* | 3 | -1 | 0 | 4
Fc1ccc(N2CCN(C3CCC(c4ccccc4)CC3)CC2)cc1 (stereo unspecified) | 0 | 4 | 3 | 4 | -1
Oc1c(CN2CCOCC2)cc(CN2CCOCC2)cc1CN1CCOCC1 | 2 | -11 | -61 | -3 | -1
CNC(=O)C[C@@H]1CC[C@H]2[C@H](COc3ccc(NS(=O)(=O)c4ccccc4C)cc3C(=O)N2C)O1 | 19 | 2 | nt | -1 | -1
COc1ccc2c3c(n(C)c2c1)[C@H](CO)N(C(=O)c1ccccc1)CC31CN(C(=O)c2ccccc2)C1 | 7 | -4 | nt | -2 | 3
COc1ccc(NC(=O)N(C)C[C@H]2OCc3cnnn3CCCC(=O)N([C@@H](C)CO)C[C@H]2C)c(OC)c1 | 26*! | 4 | -4 | 3 | -1
Cc1ccc(C(=O)OCC(=O)NC(=O)c2cccn2C)cc1 | 13 | 4 | 2 | -71 | -3
CCN(CC)c1ccc(N=Cc2ccccc2[N+](=O)[O-])cc1 | 13 | 4 | -1 | 21 | 0
COc1ccc(C(=O)c2[nH]c(N)c(C(=O)NCCc3c[nH]c4ccccc34)c2-c2ccccc2C(F)(F)F)cc1 | -5 | 6 | nt | -6 | 1
COc1ccccc1CN1C(=O)c2ccccc2[C@@H](C(=O)NCc2ccccc2)[C@@H]1c1ccc(CO)cc1 | 3 | -3 | nt | -3 | 3
COc1cccc(S(=O)(=O)N[C@H]2C=C[C@H](CC(=O)NCc3ccncc3)O[C@H]2CO)c1 | 28* | -5 | nt | -4 | 1
Cc1cc(C)c(OCCCNCc2ccccc2)c(Br)c1 | -2 | -2 | 6 | 0 | 3
COc1cccc(NC(=O)N2CC[C@@H]3[C@H]2c2cc(-c4cccc(OC)c4)ccc2N(C)[C@H]3CO)c1 | 68* | -9 | nt | 14 | 0
CCn1c(SCC(=O)N2CCCCCC2)nc2c([nH]c3ccccc32)c1=O | 63* | 3 | 1 | 0 | 2
Cc1ccc(S(=O)(=O)N(C)C[C@H]2Oc3ccc(NC(=O)NC4CCCCC4)cc3C(=O)N([C@H](C)CO)C[C@H]2C)cc1 | -9 | -1 | nt | 1 | 1
CCCNC(=O)N1CC2(CN(S(=O)(=O)c3ccc(OC)cc3)C2)c2c(n(C)c3cc(OC)ccc23)[C@H]1CO | 17 | -6 | nt | -1 | 3
C[C@H](CO)N1C[C@H](C)[C@@H](CN(C)C)Oc2ccc(NC(=O)C3CC3)cc2C1=O | 5 | -6 | nt | -2 | -2
O=C(Nc1cc(F)ccc1F)N[C@@H]1CC[C@H](CCNC(=O)c2cnccn2)O[C@H]1CO | 32* | -1 | nt | -4 | -1
CCN(CC)C(=O)[C@H]1C[C@H](CC(=O)NC/C=C(\C)CCC=C(C)C)C(=O)N2CCc3c([nH]c4ccc(Cl)cc34)[C@]12C | -6 | 0 | -9 | 0 | -3
Cc1ccccc1NC(=S)c1nc2ccccc2[nH]1 | -1 | 1 | -1 | 27* | 5
COc1ccc(S(=O)(=O)Nc2ccc3c(c2)C(=O)N([C@@H](C)CO)C[C@@H](C)[C@H](CN(C)Cc2ccc4c(c2)OCO4)OCCCC[C@@H](C)O3)cc1 | 56* | -2 | nt | -4 | -4
CN(C)C(=O)C[C@H]1CC[C@H]2[C@@H](COC[C@H](O)CN2C(=O)C2CC2)O1 | 1 | 0 | nt | 0 | 0
CCCC(=O)N1CC2(C1)CN(C(=O)C1CCCCC1)[C@@H](CO)c1[nH]c3cc(OC)ccc3c12 | 22* | -4 | nt | 1 | -1
C[C@H](CO)N1C[C@H](C)[C@@H](CN(C)Cc2ccc(Oc3ccccc3)cc2)Oc2ccc(NC(=O)CCC(F)(F)F)cc2CC1=O | -4 | nt | nt | nt | nt
SMILES | DENV2 CPE | ERp5 block | PDI turbidity | AF4-AF9 inh | ERAP1 HTS inh
Cn1cccc1C(=O)OCC(=O)NC(=O)c1ccc(Cl)cc1 | 26* | -3 | -6 | 4 | 3
CCOC(=O)N/N=C/c1cc(C)n(-c2cccc3ccccc23)c1C | 37* | -4 | -5 | 12 | 0
O=C(Cn1cnc2c(NCc3ccccc3)ncnc21)NCC1CCCO1 (stereo unspecified) | 75* | 2 | -1 | -4 | 2
O=S(=O)(c1cc(F)ccc1F)N1CCN(c2ncccn2)CC1 | 3 | -2 | 34* | -4 | 3
C[C@@H]1CCCCO[C@@H](CN(C)S(=O)(=O)c2cccs2)[C@@H](C)CN([C@@H](C)CO)C(=O)c2cc(NS(=O)(=O)c3cn(C)cn3)ccc2O1 | -9 | -8 | nt | -3 | 3
CCN1CCN(c2ccc(N=Cc3ccccc3O)cc2)CC1 | -4 | 0 | -1 | 57* | -1
COc1ccc(C2c3ccc4ccccc4c3Oc3ncn(Cc4ccco4)c(=N)c32)cc1OC (stereo unspecified) | nt | nt | -13 | nt | nt
Nc1nnc(SCC(=O)Nc2ccc(N3CCOCC3)c(Cl)c2)s1 | 10 | 6 | 3 | 1 | -1
C[C@@H]1CN([C@@H](C)CO)C(=O)c2cc(NS(=O)(=O)c3cccs3)ccc2O[C@@H](C)CCCCO[C@H]1CN(C)S(=O)(=O)c1ccc(Cl)cc1 | -6 | -2 | nt | -2 | -2
CC(=O)c1cccc(NC(=O)c2ccc3c(c2)CCCC3)c1 | 15 | 3 | -5 | 3 | 0
CCCCCc1c(-c2ccc(Cl)cc2)ncn1CCc1ccccc1OC | 21* | -4 | nt | 3 | 1
COc1ccc2c3c([nH]c2c1)[C@H](CO)N(Cc1ccccn1)CC31CN(C(C)=O)C1 | 47* | nt | nt | 1 | nt
O=C(c1cccc(F)c1)N1C[C@@H]2[C@H](c3ccccc31)[C@H](CO)N2C(=O)C1CCOCC1 | 23* | 3 | nt | 0 | 2
CCCCN1C[C@H](Cc2ccccc2)[C@@H](CC(=O)Nc2ccc(OC)cc2)C1=O | 3 | -1 | -3 | 1 | 4
CCS(=O)(=O)N1CCCCN2[C@H](CO)[C@H](c3ccc(-c4cccc(C#N)c4)cc3)[C@H]2C1 | -16 | 0 | nt | 2 | -1
COc1ccc2c3c(n(C)c2c1)[C@H](CO)N(C)CC31CN(S(C)(=O)=O)C1 | 23* | nt | nt | -2 | nt
CCOC(=O)Cc1csc(NC(=O)/C=C/c2ccc(Br)o2)n1 | 4 | 5 | -2 | 33* | 2
CCC(=O)N[C@H]1CC[C@H](CCn2cc(C3CC3)nn2)O[C@@H]1CO | 4 | 1 | nt | -4 | -1
O=C(c1ccccc1)C(O)(Cc1ccccc1)c1ccccc1 (stereo unspecified) | 36* | -7 | 1 | -4 | nt
